# Test results from PubChem BioAssay.
# A number with no mark means an inactive call. Active and inactive are the calls of the source.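 How the source made its calls: active means normalized viability below 100% at a tested concentration; inactive means the rest.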
# Experiment: ovarian cancer cell viability with rucaparib, profiling panel, oncology-focused library, rucaparib conditional (AID 1508598)
# Conditions: patient-derived ovarian cancer cells, CellTiter-Glo viability, 144 h, hits give low values
# [1] = at 0.000305 µM, OCI-C5x cells, with rucaparib 10 µM, 100% = cells with rucaparib alone
# [2] = at 0.000305 µM, OCI-C5x cells, without rucaparib
# [3] = at 0.000305 µM, OCI-P5x cells, with rucaparib 20 µM, 100% = cells with rucaparib alone
# [4] = at 0.000305 µM, OCI-P5x cells, without rucaparib
# [5] = at 0.00122 µM, OCI-C5x cells, with rucaparib 10 µM, 100% = cells with rucaparib alone
# [6] = at 0.00122 µM, OCI-C5x cells, without rucaparib
# [7] = at 0.00122 µM, OCI-P5x cells, with rucaparib 20 µM, 100% = cells with rucaparib alone
# [8] = at 0.00122 µM, OCI-P5x cells, without rucaparib
# [9] = at 0.00488 µM, OCI-C5x cells, with rucaparib 10 µM, 100% = cells with rucaparib alone
# [10] = at 0.00488 µM, OCI-C5x cells, without rucaparib
# [11] = at 0.00488 µM, OCI-P5x cells, with rucaparib 20 µM, 100% = cells with rucaparib alone
# [12] = at 0.00488 µM, OCI-P5x cells, without rucaparib
# [13] = at 0.0195 µM, OCI-C5x cells, with rucaparib 10 µM, 100% = cells with rucaparib alone
# [14] = at 0.0195 µM, OCI-C5x cells, without rucaparib
# [15] = at 0.0195 µM, OCI-P5x cells, with rucaparib 20 µM, 100% = cells with rucaparib alone
# [16] = at 0.0195 µM, OCI-P5x cells, without rucaparib
# [17] = at 0.0781 µM, OCI-C5x cells, with rucaparib 10 µM, 100% = cells with rucaparib alone
# [18] = at 0.0781 µM, OCI-C5x cells, without rucaparib
# [19] = at 0.0781 µM, OCI-P5x cells, with rucaparib 20 µM, 100% = cells with rucaparib alone
# [20] = at 0.0781 µM, OCI-P5x cells, without rucaparib
# [21] = at 0.313 µM, OCI-C5x cells, with rucaparib 10 µM, 100% = cells with rucaparib alone
# [22] = at 0.313 µM, OCI-C5x cells, without rucaparib
# [23] = at 0.313 µM, OCI-P5x cells, with rucaparib 20 µM, 100% = cells with rucaparib alone
# [24] = at 0.313 µM, OCI-P5x cells, without rucaparib
# [25] = at 1.25 µM, OCI-C5x cells, with rucaparib 10 µM, 100% = cells with rucaparib alone
# [26] = at 1.25 µM, OCI-C5x cells, without rucaparib
# [27] = at 1.25 µM, OCI-P5x cells, with rucaparib 20 µM, 100% = cells with rucaparib alone
# [28] = at 1.25 µM, OCI-P5x cells, without rucaparib
# [29] = at 5 µM, OCI-C5x cells, with rucaparib 10 µM, 100% = cells with rucaparib alone
# [30] = at 5 µM, OCI-C5x cells, without rucaparib
# [31] = at 5 µM, OCI-P5x cells, with rucaparib 20 µM, 100% = cells with rucaparib alone
# [32] = at 5 µM, OCI-P5x cells, without rucaparib
structure (smiles),measurement,setting,value
COc1cc2c(cc1O)CC[C@@H]1[C@H]2CC[C@]2(C)[C@H](O)CC[C@@H]12,viability,[1],113%
same,viability,[2],107%
same,viability,[3],106%
same,viability,[4],96.3% (active)
same,viability,[5],116%
same,viability,[6],111%
same,viability,[7],99.4% (active)
same,viability,[8],104%
same,viability,[9],119%
same,viability,[10],118%
same,viability,[11],109%
same,viability,[12],108%
same,viability,[13],103%
same,viability,[14],105%
same,viability,[15],95.3% (active)
same,viability,[16],105%
same,viability,[17],105%
same,viability,[18],105%
same,viability,[19],102%
same,viability,[20],104%
same,viability,[21],124%
same,viability,[22],107%
same,viability,[23],106%
same,viability,[24],105%
same,viability,[25],107%
same,viability,[26],96.8% (active)
same,viability,[27],104%
same,viability,[28],66.5% (active)
same,viability,[29],124%
same,viability,[30],101%
same,viability,[31],98.9% (active)
same,viability,[32],97.5% (active)
CCC(C)(C)C(=O)O[C@@H]1C[C@@H](C)C=C2C=C[C@H](C)[C@@H](CC[C@@H]3C[C@@H](O)CC(=O)O3)[C@H]21,viability,[1],109%
same,viability,[2],119%
same,viability,[3],102%
same,viability,[4],113%
same,viability,[5],108%
same,viability,[6],113%
same,viability,[7],110%
same,viability,[8],115%
same,viability,[9],112%
same,viability,[10],110%
same,viability,[11],96.9% (active)
same,viability,[12],110%
same,viability,[13],95.4% (active)
same,viability,[14],112%
same,viability,[15],94.2% (active)
same,viability,[16],101%
same,viability,[17],76.6% (active)
same,viability,[18],70.9% (active)
same,viability,[19],72.4% (active)
same,viability,[20],66.6% (active)
same,viability,[21],36% (active)
same,viability,[22],32% (active)
same,viability,[23],13.1% (active)
same,viability,[24],14.5% (active)
same,viability,[25],24.2% (active)
same,viability,[26],27.2% (active)
same,viability,[27],7.81% (active)
same,viability,[28],7.43% (active)
same,viability,[29],8.07% (active)
same,viability,[30],7.81% (active)
same,viability,[31],5.14% (active)
same,viability,[32],3.59% (active)
CC(=O)[C@]1(O)Cc2c(O)c3c(c(O)c2[C@H](O[C@H]2C[C@H](N)[C@H](O)[C@H](C)O2)C1)C(=O)c1ccccc1C3=O,viability,[1],107%
same,viability,[2],103%
same,viability,[3],110%
same,viability,[4],115%
same,viability,[5],105%
same,viability,[6],107%
same,viability,[7],107%
same,viability,[8],112%
same,viability,[9],104%
same,viability,[10],73.9% (active)
same,viability,[11],110%
same,viability,[12],96.9% (active)
same,viability,[13],148%
same,viability,[14],112%
same,viability,[15],74% (active)
same,viability,[16],36.9% (active)
same,viability,[17],82.5% (active)
same,viability,[18],7.56% (active)
same,viability,[19],55.5% (active)
same,viability,[20],12.2% (active)
same,viability,[21],3.18% (active)
same,viability,[22],1.75% (active)
same,viability,[23],19% (active)
same,viability,[24],7.09% (active)
same,viability,[25],1.52% (active)
same,viability,[26],1.48% (active)
same,viability,[27],9.24% (active)
same,viability,[28],4.04% (active)
same,viability,[29],3.72% (active)
same,viability,[30],3.03% (active)
same,viability,[31],4.45% (active)
same,viability,[32],3.64% (active)
CC#C[C@@]1(O)CC[C@H]2[C@@H]3CCC4=CC(=O)CCC4=C3[C@H](c3ccc(N(C)C)cc3)C[C@@]21C,viability,[1],124%
same,viability,[2],104%
same,viability,[3],88.4% (active)
same,viability,[4],89.8% (active)
same,viability,[5],112%
same,viability,[6],114%
same,viability,[7],88.8% (active)
same,viability,[8],94.8% (active)
same,viability,[9],122%
same,viability,[10],108%
same,viability,[11],93.3% (active)
same,viability,[12],95% (active)
same,viability,[13],118%
same,viability,[14],110%
same,viability,[15],86.7% (active)
same,viability,[16],87.4% (active)
same,viability,[17],122%
same,viability,[18],111%
same,viability,[19],84.5% (active)
same,viability,[20],86.4% (active)
same,viability,[21],113%
same,viability,[22],118%
same,viability,[23],83.6% (active)
same,viability,[24],89.9% (active)
same,viability,[25],121%
same,viability,[26],118%
same,viability,[27],87.2% (active)
same,viability,[28],91% (active)
same,viability,[29],162%
same,viability,[30],140%
same,viability,[31],72.1% (active)
same,viability,[32],89.7% (active)
